Source: PubChem BioAssay AID1210 (NMMLSC, 2008)
Activity calls are given as the source filed them.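 The calls were made as follows: active = blocks over 70% of labeled estradiol binding at 10 µM, or over a set limit at 100 nM; inactive = the rest.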

Biological target: Estrogen receptor beta (Homo sapiens) (UniProt Q92731)
Assay: ERbeta ligand binders by competition, primary screen, cell-based, Cos7 ERbeta-GFP, flow cytometry (AID 1210);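 also: 0% = DMSO vehicle wells and 100% = complete loss of labeled estradiol signal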
Conditions: fluorescent estrogen binding, at 10 µM, stronger effect = higher value

Estrogen receptor beta (Homo sapiens), sequence (Q92731 whole entry, looked up): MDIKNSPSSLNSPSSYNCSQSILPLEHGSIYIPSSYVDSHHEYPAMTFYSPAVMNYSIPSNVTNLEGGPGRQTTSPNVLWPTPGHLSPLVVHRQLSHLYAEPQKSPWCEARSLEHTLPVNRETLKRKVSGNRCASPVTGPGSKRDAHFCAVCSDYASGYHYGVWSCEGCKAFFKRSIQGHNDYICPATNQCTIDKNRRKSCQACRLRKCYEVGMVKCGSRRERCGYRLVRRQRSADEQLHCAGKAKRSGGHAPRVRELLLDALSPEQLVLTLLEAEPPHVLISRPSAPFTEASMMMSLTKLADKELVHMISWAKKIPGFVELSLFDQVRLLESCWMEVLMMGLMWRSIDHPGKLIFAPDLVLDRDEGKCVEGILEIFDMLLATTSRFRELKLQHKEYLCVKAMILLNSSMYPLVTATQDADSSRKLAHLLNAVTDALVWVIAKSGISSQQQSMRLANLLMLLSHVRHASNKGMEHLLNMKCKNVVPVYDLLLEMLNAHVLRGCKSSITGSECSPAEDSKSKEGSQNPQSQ

Compound | inhibition
COc1ccc(Cl)cc1NC(=O)c1ocnc1C | 50% (inactive)
O=C(Nc1ccc2c(c1)nc1n2CCSC1)c1ccco1 | 57% (inactive)
C=C(C)CNC(=S)NNC(=O)CCn1c2cc(Cl)ccc2c2ccc(Cl)cc21 | 18% (inactive)
CC(=O)c1ccc2c(c1)C1C=CCC1C(c1ccc(S(=O)(=O)N3CCOCC3)cc1)N2 (stereo not drawn) | 78% (active)
O=C1c2ccccc2C(=O)N1CCCc1nc2ccccc2c(=O)n1CCCn1ccnc1 | 61% (inactive)
Cc1ccc(NC(=O)CN2C(=O)S/C(=C/c3ccc(-c4cc(C(=O)O)ccc4C)o3)C2=O)cc1C | 36% (inactive)
Cc1cccc(N2CSC3=C(C#N)C(c4ccc(C)o4)CC(=O)N3C2)c1 (stereo not drawn) | 35% (inactive)
CCc1oc2ccccc2c1C(=O)c1cc(Br)c(O)c(Br)c1 | 45% (inactive)
NS(=O)(=O)c1ccc2c(c1)C1C=CCC1C(C1CC=CCC1)N2 (stereo not drawn) | 14% (inactive)
CCn1c2ccccc2c2cc(NC(=O)CSc3nnc(-c4ccc(OC)cc4)n3N)ccc21 | 57% (inactive)
CCN(c1ccccc1)S(=O)(=O)c1cc(C(=O)O)ccc1C | 2% (inactive)
Cc1nc(-c2ccc(O)c(O)c2)cs1 | 31% (inactive)
Nc1ccc2nc3n(c(=O)c2c1)CCC3 | 49% (inactive)
Oc1ccc(-c2csc(-c3c[nH]c4ccccc34)n2)c(O)c1 | 81% (active)
Cc1ccc(S(=O)(=O)NCCn2c(C)cc3ccccc32)cc1 | 23% (inactive)
NC(=O)c1c(NC(=O)c2cc3ccccc3o2)sc2c1CCC2 | 18% (inactive)
COc1ccc(-c2nn(-c3ccccc3)cc2/C=C2/SC(=S)N(Cc3ccco3)C2=O)c(C)c1 | 57% (inactive)
O=C(O)C1Nc2c(O)cccc2C2C=CCC12 (stereo not drawn) | 0% (inactive)
O=C(Cc1cccs1)Nc1nnc(Cc2ccccc2)s1 | 18% (inactive)
Nc1cc2sc(-c3ccc(C(=O)O)cc3)nc2cc1Cl | 22% (inactive)

Compound | inhibition
C=CCn1c(=O)c(C#N)cc2c(=O)n3ccccc3nc21 | 39% (inactive)
COc1ccc(/C=N/NC(=O)c2nc(-c3ccccc3)n(-c3ccccc3)n2)c(O)c1 | 45% (inactive)
CCN(CC)CCCNC(=O)c1nn(-c2ccccc2OC)c(=O)c2ccccc12 | 40% (inactive)
CCCc1nnc2n1N=C(c1ccc(-c3cc(Cl)ccc3Cl)o1)CS2 | 43% (inactive)
O=C(Nc1nc(-c2nc3ccccc3s2)cs1)C1COc2ccccc2O1 (stereo not drawn) | 19% (inactive)
CCc1ccc(-c2nn(-c3ccccc3)cc2CSC(=N)N)cc1 | 76% (active)
COc1cc(NC(=O)COc2ccc(-n3cnnn3)cc2)c(OC)cc1Cl | 61% (inactive)
CCNC(=O)c1ccc2c(c1)C1C3CCC(C3)C1C(c1ccccc1)N2 (stereo not drawn) | 29% (inactive)
C=CCn1c(COc2cccc(C)c2)nnc1SCC(=O)NC(=O)NCc1ccco1 | 31% (inactive)
O=C(Nc1ccccc1N1CCOCC1)c1cc(-c2ccco2)nc2ccccc12 | 56% (inactive)
Cc1nn(-c2ccccc2)c(C)c1NC(=O)Cc1cccs1 | 67% (inactive)
Nc1ccc(-c2cc(-c3cccc(N)c3)nc(-c3ccccc3)n2)cc1 | 39% (inactive)
CC1CCN(S(=O)(=O)c2ccc(NC(=O)Cc3cccs3)cc2)CC1 | 36% (inactive)
CCOC(=O)N1CCN(S(=O)(=O)c2ccc(C(=O)Nc3nc4ccc(F)cc4s3)cc2)CC1 | 69% (inactive)
O=C(CSc1nnc(-c2ccc(O)cc2)n1Cc1ccccc1)NNC(=O)c1ccc(Br)cc1 | 31% (inactive)
CC(=O)c1ccc(NCC(=O)N2CCN(c3ccccc3)CC2)cc1 | 72% (active)
COc1ccc(NC2=CC(c3cccc(OC)c3)N(c3ccc(OC)cc3)C2=O)cc1 (stereo not drawn) | 33% (inactive)
O=C(Nc1sc2c(c1C(=O)O)CCC2)c1ccccc1 | 46% (inactive)
CC(=O)Nc1ccc(OC(=O)CC2SC(=O)NC2=O)cc1 (stereo not drawn) | 59% (active)

Same assay, conditions: fluorescent estrogen binding, ligand binding inhibition, at 0.1 µM, stronger effect = higher value

Compound | inhibition [%]
COc1ccc(Cl)cc1NC(=O)c1ocnc1C | 3
O=C(Nc1ccc2c(c1)nc1n2CCSC1)c1ccco1 | 31
C=C(C)CNC(=S)NNC(=O)CCn1c2cc(Cl)ccc2c2ccc(Cl)cc21 | 20
CC(=O)c1ccc2c(c1)C1C=CCC1C(c1ccc(S(=O)(=O)N3CCOCC3)cc1)N2 (stereo not drawn) | 17
O=C1c2ccccc2C(=O)N1CCCc1nc2ccccc2c(=O)n1CCCn1ccnc1 | 20
Cc1ccc(NC(=O)CN2C(=O)S/C(=C/c3ccc(-c4cc(C(=O)O)ccc4C)o3)C2=O)cc1C | 21
Cc1cccc(N2CSC3=C(C#N)C(c4ccc(C)o4)CC(=O)N3C2)c1 (stereo not drawn) | 21
CCc1oc2ccccc2c1C(=O)c1cc(Br)c(O)c(Br)c1 | 9
NS(=O)(=O)c1ccc2c(c1)C1C=CCC1C(C1CC=CCC1)N2 (stereo not drawn) | 2
CCn1c2ccccc2c2cc(NC(=O)CSc3nnc(-c4ccc(OC)cc4)n3N)ccc21 | 24
CCN(c1ccccc1)S(=O)(=O)c1cc(C(=O)O)ccc1C | 13
Cc1nc(-c2ccc(O)c(O)c2)cs1 | 4
Nc1ccc2nc3n(c(=O)c2c1)CCC3 | 9
Oc1ccc(-c2csc(-c3c[nH]c4ccccc34)n2)c(O)c1 | 29
Cc1ccc(S(=O)(=O)NCCn2c(C)cc3ccccc32)cc1 | 18
NC(=O)c1c(NC(=O)c2cc3ccccc3o2)sc2c1CCC2 | 54
COc1ccc(-c2nn(-c3ccccc3)cc2/C=C2/SC(=S)N(Cc3ccco3)C2=O)c(C)c1 | 23
O=C(O)C1Nc2c(O)cccc2C2C=CCC12 (stereo not drawn) | 4
O=C(Cc1cccs1)Nc1nnc(Cc2ccccc2)s1 | 29
Nc1cc2sc(-c3ccc(C(=O)O)cc3)nc2cc1Cl | 44

Compound | inhibition [%]
C=CCn1c(=O)c(C#N)cc2c(=O)n3ccccc3nc21 | 22
COc1ccc(/C=N/NC(=O)c2nc(-c3ccccc3)n(-c3ccccc3)n2)c(O)c1 | 33
CCN(CC)CCCNC(=O)c1nn(-c2ccccc2OC)c(=O)c2ccccc12 | 19
CCCc1nnc2n1N=C(c1ccc(-c3cc(Cl)ccc3Cl)o1)CS2 | 48
O=C(Nc1nc(-c2nc3ccccc3s2)cs1)C1COc2ccccc2O1 (stereo not drawn) | 2
CCc1ccc(-c2nn(-c3ccccc3)cc2CSC(=N)N)cc1 | 71
COc1cc(NC(=O)COc2ccc(-n3cnnn3)cc2)c(OC)cc1Cl | 17
CCNC(=O)c1ccc2c(c1)C1C3CCC(C3)C1C(c1ccccc1)N2 (stereo not drawn) | 58
C=CCn1c(COc2cccc(C)c2)nnc1SCC(=O)NC(=O)NCc1ccco1 | 47
O=C(Nc1ccccc1N1CCOCC1)c1cc(-c2ccco2)nc2ccccc12 | 28
Cc1nn(-c2ccccc2)c(C)c1NC(=O)Cc1cccs1 | 25
Nc1ccc(-c2cc(-c3cccc(N)c3)nc(-c3ccccc3)n2)cc1 | 27
CC1CCN(S(=O)(=O)c2ccc(NC(=O)Cc3cccs3)cc2)CC1 | 33
CCOC(=O)N1CCN(S(=O)(=O)c2ccc(C(=O)Nc3nc4ccc(F)cc4s3)cc2)CC1 | 39
O=C(CSc1nnc(-c2ccc(O)cc2)n1Cc1ccccc1)NNC(=O)c1ccc(Br)cc1 | 30
CC(=O)c1ccc(NCC(=O)N2CCN(c3ccccc3)CC2)cc1 | 41
COc1ccc(NC2=CC(c3cccc(OC)c3)N(c3ccc(OC)cc3)C2=O)cc1 (stereo not drawn) | 25
O=C(Nc1sc2c(c1C(=O)O)CCC2)c1ccccc1 | 35
CC(=O)Nc1ccc(OC(=O)CC2SC(=O)NC2=O)cc1 (stereo not drawn) | 66
